Measured values reported in PubChem BioAssay (NCI).
This is part of a sample that, as a whole, favours compounds with a hit. Of some 83,000 tested, about 20% had one in any assay.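 Activity criterion: percent growth below 10, measured after cells in 96-well plates were exposed to a single compound concentration for 48 hours.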 Unmarked numbers belong to inactive results. The source made the active and inactive calls.

Key:
Assay in all cases: NCI-60 one-dose screen, 48 h (100 = growth as untreated, 0 = no growth, -100 = all killed)
Conditions in all cases: 10 µM unless noted
SR leukemia = system: SR leukemia
RPMI-8226 leukemia = system: RPMI-8226 leukemia
OVCAR-5 ovarian = system: OVCAR-5 ovarian
OVCAR-4 ovarian = system: OVCAR-4 ovarian
SK-OV-3 ovarian = system: SK-OV-3 ovarian
IGROV1 ovarian = system: IGROV1 ovarian
OVCAR-3 ovarian = system: OVCAR-3 ovarian
HS 578T breast = system: HS 578T breast
NCI/ADR-RES ovarian = system: NCI/ADR-RES ovarian
T-47D breast = system: T-47D breast
BT-549 breast = system: BT-549 breast
MDA-MB-435 melanoma = system: MDA-MB-435 melanoma
SW-620 colon = system: SW-620 colon
MCF7 breast = system: MCF7 breast
HCT-116 colon = system: HCT-116 colon
HCC-2998 colon = system: HCC-2998 colon
KM12 colon = system: KM12 colon
OVCAR-8 ovarian = system: OVCAR-8 ovarian

Row | Structure (SMILES) | growth (SR leukemia) | growth (RPMI-8226 leukemia) | growth (OVCAR-5 ovarian) | growth (OVCAR-4 ovarian) | growth (SK-OV-3 ovarian) | growth (IGROV1 ovarian) | growth (OVCAR-3 ovarian) | growth (HS 578T breast) | growth (NCI/ADR-RES ovarian) | growth (T-47D breast) | growth (BT-549 breast) | growth (MDA-MB-435 melanoma) | growth (SW-620 colon) | growth (MCF7 breast) | growth (HCT-116 colon) | growth (HCC-2998 colon) | growth (KM12 colon) | growth (OVCAR-8 ovarian) [%]
1 | CCOC(=O)c1c(C)n2c(=O)cc(C)c3c(OC(C)=O)c(OC(C)=O)cc1c32 | 17.8% | 42.3% | 99.2% | 34.6% | 103% | 76.9% | 6.3% (active) | 91.4% | 33% | 52.7% | 80.3% | 83.3% | 34.8% | 62.2% | 23.3% | 84.4% | 86.7% | 
2 | COc1cc(CNC(=O)CCCC/C=C/C(C)C)ccc1OCc1cn(-c2cccc([N+](=O)[O-])c2)nn1 | 78.4% | 65.9% | 107% | 94.2% | 93.6% | 89.4% | 105% | 90.8% | 81.8% | 72.3% | 96.3% | 101% | 97.4% | 74.1% | 42% |  | 91.2% | 
3 | N=C(N)c1ccc(-c2ccc(-c3ccc(Cl)cc3Cl)s2)nc1 | 5.54% (active) | 0.186% (active) | 80.2% | 98.2% | 91.3% | 50.6% | 64.4% | 90.1% | 96.7% | 81.2% | 105% | 62.5% | -63.6% (active) | -30.5% (active) | -69.5% (active) | -33% (active) | -31.5% (active) | 
4 | c1ccc(-c2nc(N3CCNCC3)c3oc(-c4ccccc4)nc3n2)cc1 | -1.84% (active) | -32.6% (active) | -82% (active) | -88.2% (active) | -46% (active) | -88.8% (active) | -53.4% (active) | -60.7% (active) | -48.8% (active) | -41.9% (active) | 106% | -93.9% (active) | -77.7% (active) | -62.3% (active) | -31.7% (active) | -87.5% (active) | -75.4% (active) | 
5 | CC(=O)/C(Br)=C/c1ccc(Br)o1 | -18.2% (active) | 67.1% | 95.6% | 86.1% | 104% | 86.9% | 23.5% | 26.7% | 93.9% | 44.8% | 52.1% | 62.4% | 15.4% | 33% | -66.2% (active) | 93.4% | 105% | 
6 | Nc1ncc(-c2ccc3ncnc(N4CCc5cc(F)c(Cl)cc54)c3c2)cc1C=O | 18.7% | -4.54% (active) |  | 34.5% | -3.8% (active) | -35.9% (active) | 0.575% (active) |  | 28.6% | 7.88% (active) | 9.08% (active) | 0.36% (active) | 37.9% | 11.8% | 36.6% | 21.2% | 39.2% | 31.4
7 | O=C(/C=C/c1cccc([N+](=O)[O-])c1)c1ccc(Nc2nc(Nc3ccc(F)cc3)nc(Nc3ccc(Cl)cc3)n2)cc1 | 8.59% (active) | 32% | 62.7% | 97.3% | 110% | 84.4% | 104% |  | 83.9% | 81.4% | 103% | 102% | 104% | 67.1% | 97.1% |  | 105% | 
8 | COc1cc2cc(Oc3ccc(NC(=O)Nc4ccc(F)c(C(F)(F)F)c4)cc3)c(C)nc2cc1OCCN1CCCCC1 | -46.1% (active) | -25.8% (active) | 127% | 0.714% (active) | 115% | 34.7% | -92.5% (active) | 102% | 74.7% | 78.5% | 85.3% | -92.5% (active) | -76.2% (active) | -75% (active) |  | 96.9% | -79.9% (active) | 
